Results filed as inconclusive are left out. Activity calls are given as the source filed them. Calls come from the whole dose curve.

For the test, the target named is Vitamin D3 receptor (Homo sapiens) (UniProt P11473). As to the kind of experiment: qHTS assay for small molecule agonists of vitamin D receptor signaling (AID 588543). As to conditions: HEK293T VDR-UAS-bla, beta-lactamase ratio, 16 h; series mostly up to 76.8 µM. The source says: NIH Chemical Genomics Center [NCGC]
Chain of Vitamin D3 receptor (Homo sapiens) (P11473 whole entry, looked up): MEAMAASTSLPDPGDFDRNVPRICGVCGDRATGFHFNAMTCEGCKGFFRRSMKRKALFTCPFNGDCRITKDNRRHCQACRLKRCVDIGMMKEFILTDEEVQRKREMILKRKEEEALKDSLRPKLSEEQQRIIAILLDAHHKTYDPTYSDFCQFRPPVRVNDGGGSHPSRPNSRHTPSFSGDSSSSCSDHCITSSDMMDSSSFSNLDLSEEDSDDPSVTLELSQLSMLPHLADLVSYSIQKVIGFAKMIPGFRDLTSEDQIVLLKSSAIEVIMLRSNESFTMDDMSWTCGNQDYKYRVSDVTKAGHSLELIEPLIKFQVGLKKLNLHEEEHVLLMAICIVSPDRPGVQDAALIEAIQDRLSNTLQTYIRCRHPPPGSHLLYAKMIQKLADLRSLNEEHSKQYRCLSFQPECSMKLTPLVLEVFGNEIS
U.S. Environmental Protection Agency [EPA]
National Institutes of Environmental Health Sciences [NIEHS]
National Toxicology Program [NTP]
The Vitamin D receptor (VDR) is a member of nuclear hormone receptor superfamily and it plays a critical role in calcium homeostasis and bone metabolism. It plays a role in inducing cell differentiation, inhibiting cell growth and in thrombogenicity. So, VDR that mediates these effects represents a pharmacological target in prevention and treatment of hyperproliferative malignancies, such as cancer and psoriasis, cardiovascular, immunological, inflammatory and renal diseases etc.
NCGC Assay Protocol Summary
Using a beta-lactamase reporter-gene under control of Vitamin D receptor (VDR) response element, a cell-based assay [GeneBLAzer (VDR -UAS-bla assay developed by Invitrogen] was used to measure VDR ligands signaling. GeneBLAzer VDR -UAS-bla HEK293T cells were used with assay medium containing 2% charcoal-stripped FBS. The assay was performed in clear bottom black Greiner 1536-well plates. 1-alpha,25-Dihydroxy vitaminD3 was used as a positive control in the screen. Library compounds were measured for their ability to stimulate the reporter gene activity. Compounds were screened in a titration series in 1536-well format. The fluorescence intensity (405 nm excitation, 460/530 nm emission) was measured using an EnVision plate reader. Data was normalized relative to 1-alpha,25-Dihydroxy vitaminD3 control (50 nM, 100%) and DMSO only wells (basal, 0%). Concentration-response titration points for each compound were fitted to the Hill equation yielding concentrations of half-maximal stimulation (EC50) and maximal response (efficacy) values.
qHTS protocol for VDR beta-lactamase assay in agonist mode
[Step] [Parameter] [Value] [Description]
1. Reagent; 6 uL; 2000 cells/well
2. Incubation; 37 C for 5 hrs
4. Controls (1-alpha,25-Dihydroxy vitaminD3); 23 nL,
- Final concentrations of 50 nM and 15 nM in two columns
5. Incubation; 37 C for 16 hrs
6. Detection reagent; 1 uL of CCF4-dye
7. Incubation; RT for 2 hrs
8. Detection; Fluorescence; Envision plate reader
For orientation: qHTS replaces the single test concentration by a dilution series.
With `CC(C)(OOC(C)(C)c1ccccc1)c1ccccc1`, the result was inactive.

For `CCNCC`, the result was inactive.

`ClCC(Cl)Cl`: the result was inactive.

For the molecule `OCCCCO`, the outcome was inactive.

Consider `O=S(=O)(Cl)c1ccccc1`, for which the result was inactive.

For `CCBr`, the result was inactive.

For the molecule `CCN(CC)N=O`, the result was inactive.

Take `[O-][Cl+2]([O-])O`: the result was inactive.

As for `Cc1cnc[nH]1`, the result was inactive.

Take `C1CC2OC2CC1C1CO1` (stereo not given): the result was inactive.

For `Nc1c(Br)cc([N+](=O)[O-])cc1[N+](=O)[O-]`, the outcome was inactive.

Regarding `CC(C)CON=O`, the result was inactive.

As to `c1ccc(N=NNc2ccccc2)cc1`, the result was inactive.

For `Nn1cnnc1`, the outcome was inactive.

Regarding `ClC(Cl)c1ccccc1`, the result was inactive.

For `[O-][Cl+]O`, the result was inactive.

Turning to `CCSC(=O)N1CCCCCC1`, the result was inactive.

For the molecule `CCCCC(=O)Cl`, the result was inactive.

As to `Cl/C=C\Cl`, the outcome was inactive.

For the molecule `Oc1ccc(Cl)c(Cl)c1Cl`, the outcome was inactive.

For the molecule `CN(C)c1ccc(N=Nc2ccccc2)cc1`, the outcome was inactive.

`CCCBr`: the result was inactive.

Take `ClP(Cl)(Cl)(Cl)Cl`: the result was inactive.

Take `COP(=S)(OC)SCn1nnc2ccccc2c1=O`: the outcome was inactive.

Take `ClC(Cl)Br`: the outcome was inactive.

As to `CC(C)[N+](=O)[O-]`, the outcome was inactive.

On to `Clc1ccc(C(c2ccccc2Cl)C(Cl)(Cl)Cl)cc1` (stereo not given), for which the outcome was inactive.

For the molecule `[C-]1=CC=CC1.[C-]1=CC=CC1.[Cl-].[Cl-].[Ti+4]`, the outcome was inactive.

For `CN(C)C(=O)Cl`, the result was inactive.

Regarding `Cc1ccc(N)cc1C`, the outcome was inactive.

For `Clc1cccc2ccccc12`, the outcome was inactive.

Consider `Nc1ccc(Cl)c(Cl)c1`, for which the outcome was inactive.

Turning to `C=CC(=O)OC`, the outcome was inactive.

For the molecule `C=C(Cl)CSC(=S)N(CC)CC`, the outcome was inactive.

`BrCC(Br)(Br)Br`: the result was inactive.

For the molecule `O=[N+]([O-])c1c(Cl)c(Cl)c(Cl)c(Cl)c1Cl`, the result was inactive.

For `C=CC(=O)OCCN(C)C`, the outcome was inactive.

As to `CC(C)OC(=O)Cc1ccccc1`, the result was inactive.

On to `C=CCCl`, for which the outcome was inactive.

As to `O=[N+]([O-])c1cccc(CCl)c1`, the outcome was inactive.

The values above are taken from PubChem BioAssay (NCATS).
